Potency and activity, negative = inhibition data for 40 compounds are collected here from PubChem BioAssay (Tox21).

The structures appear in SMILES notation. Results filed as inconclusive are left out. A call without a number means that no potency is given here. Unmarked numbers belong to inactive results. Activity calls are given as the source filed them. Calls follow the shape of the full dose curve.
Potency is read from the fitted curve at half-maximal effect.

The target of the assay is Acetylcholinesterase (Homo sapiens) (UniProt P22303). The experiment in a line: Acetylcholinesterase (AChE) small molecule antagonists: colormetric cell-based qHTS assay (AID 1347395). Also: nearly all actives have a fitted effect of over 30% in size. The note with it: SH-SY5Y cells AChE activity, colorimetric (Ellman); series mostly up to 115 µM. The source says: National Center for Advancing Translational Sciences [NCATS]
Chain of Acetylcholinesterase (Homo sapiens) (P22303 whole entry, looked up): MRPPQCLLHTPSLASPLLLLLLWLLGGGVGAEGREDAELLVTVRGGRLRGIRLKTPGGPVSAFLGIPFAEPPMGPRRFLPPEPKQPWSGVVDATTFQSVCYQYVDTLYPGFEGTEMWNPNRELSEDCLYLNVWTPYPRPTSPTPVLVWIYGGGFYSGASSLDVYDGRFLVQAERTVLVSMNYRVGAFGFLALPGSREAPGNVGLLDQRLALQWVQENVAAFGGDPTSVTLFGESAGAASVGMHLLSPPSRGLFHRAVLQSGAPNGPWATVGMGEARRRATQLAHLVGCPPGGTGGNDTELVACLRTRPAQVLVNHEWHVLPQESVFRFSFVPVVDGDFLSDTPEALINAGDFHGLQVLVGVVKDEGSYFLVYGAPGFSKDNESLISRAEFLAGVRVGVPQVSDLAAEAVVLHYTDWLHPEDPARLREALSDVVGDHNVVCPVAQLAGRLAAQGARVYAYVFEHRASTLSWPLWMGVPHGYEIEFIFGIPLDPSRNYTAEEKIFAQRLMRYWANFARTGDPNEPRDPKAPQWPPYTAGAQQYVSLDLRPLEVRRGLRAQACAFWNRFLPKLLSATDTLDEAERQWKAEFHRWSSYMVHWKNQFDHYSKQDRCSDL
Division of Preclinical Innovation [DPI]
U.S. Environmental Protection Agency [EPA]
National Institutes of Environmental Health Sciences [NIEHS]
National Toxicology Program [NTP]
U.S. Food and Drug Administration [FDA]
Acetylcholinesterase (AChE) is the primary cholinesterase in the body that hydrolyzes a key neurotransmitter, acetylcholine. Inhibition of AChE activity can lead to neurotoxicity. The known inhibitors include organophosphorous pesticides (OP), chemical warfare agents, drugs, and various phytochemicals.
A homogenous cell-based assay using the Amplite Colormetric acetylcholinesterase assay kit (AAT Bioquest, Sunnyvale, CA) was used to evaluate the chemicals in the Tox21 10K library that inhibit AChE activity. The assay uses 5, 5-dithiobis-(2-nitrobenzoic acid) (DTNB) to quantify the thiocholine produced from the hydrolysis of acetylthiocholine by AChE from the SH-SY5Y cells.
Tox21 Assay Protocol Summary:
For the cell-based AChE assay, 2,000 SH-SY5Y cells in 4 uL/well were dispensed into black, clear-bottom 1536-well plates using a Multidrop Combi dispenser (Thermo Scientific, MA). The assay plates were incubated overnight at 37 C to allow cells to attach to the wells, followed by the transfer of 23 nL of compound or DMSO (vehicle control) by a Pintool Station (Wako Automation, CA). The plates were incubated for 30 min at 37 C and 5% CO2, followed by the addition of 4 uL of detection cocktail solution (DTNB, acetylthiocholine) into each well using a Flying Reagent Dispenser (Beckman Coulter, CA) and then 90 min incubation at 37 C.
On to `CCN(CCCCOC(=O)c1ccc(OC)c(OC)c1)C(C)Cc1ccc(OC)cc1` (stereo not given), for which the Potency was 17.4 µM (active).

On to `Cn1cc(C(=O)[C@@H]2CCc3nc[nH]c3C2)c2ccccc21`, for which the Potency result was “inactive”. The same measure, in the same setting: under `O=C(N[C@@H](c1ccccc1)[C@@H]1CCCCN1)c1cccc(C(F)(F)F)c1Cl` stands “inactive”. Same read-out and setting: under `CN(C1CCCCC1)S(=O)(=O)c1ccccc1N` stands “inactive”; under `CCCCCCCCC1CCC(=O)O1` (stereo not given), “inactive”; under `CCCCCCOc1ccc(N)cc1`, “inactive”. Still for that read-out and setting: to `Nc1cccc(S(=O)(=O)O)c1` belongs “inactive”; to `O=C1CCCC(=O)C1`, “inactive”; to `CCc1cc(S(=O)(=O)O)c2cc(C(C)C)cccc1-2`, “inactive”. In the case of `C=CCOC(=O)COCCC(C)C`, the Potency entry is “inactive”. For `O=C1c2ccccc2-c2ccccc21`, the Potency result was “inactive”. The same measure, in the same setting: under `CC(C)(O)c1ccccc1CC[C@@H](SCC1(CC(=O)O)CC1)c1cccc(/C=C/c2ccc3ccc(Cl)cc3n2)c1` stands “inactive”. As for `C=COCCOCCOCCOC=C`, the Potency result was “inactive”. On the same count and under the same terms, under `CC(=O)Nc1ccc(S(=O)(=O)Cl)cc1` stands “inactive”; under `CN(C)CCCO[C@@H]1[C@H]2OC(C)(C)O[C@H]2O[C@@H]1C(O)CO` (stereo not given in full), “inactive”. Still for that read-out and setting: under `ON=C1CCCC1` stands “inactive”; under `COc1cc(C(=O)NC2CCCNC2)cc(OC)c1OC` (stereo not given), “inactive”; under `CC(C)CCCC(C)CCO` (stereo not given), “inactive”. With `Cc1nc2n(c(=O)c1CCN1CCC(C(=O)c3ccc(F)cc3)CC1)CCS2`, the Potency is 13.8 µM (active).

With `CC(C)C[P+](C)(CC(C)C)CC(C)C`, the Potency was 40.2 µM (active). The same measure, in the same setting: under `CC1(COc2ccc(CC3SC(=O)NC3=O)cc2)CCCCC1` (stereo not given) stands “inactive”. Still for that read-out and setting: under `COc1ccc(OC)c(Cl)c1` stands “inactive”. Still for that read-out and setting: to `N[C@H](C(=O)O)[C@@H](O)c1ccc(O)c(O)c1` belongs “inactive”.

As to `C=CC(C)(CCC=C(C)C)OC=O` (stereo not given), the Potency result was “inactive”. The same measure, in the same setting: to `CCCC(=O)OC[C@@H](OC(=O)CCC)[C@@H](OC(=O)CCC)[C@H](Cn1c2nc(=O)[nH]c(=O)c-2nc2cc(C)c(C)cc21)OC(=O)CCC` belongs “inactive”. Same read-out and setting: under `COC(=O)c1cc(Cl)ccc1OC` stands “inactive”. In the case of `O=C1CC2(CCCC2)CC(=O)N1`, the Potency entry was “inactive”. The same measure, in the same setting: to `CCCC(C)C(O)CC` (stereo not given) belongs “inactive”; to `CCCCOc1ccc(CC(=O)NO)cc1`, “inactive”; to `O=C(O)C(O)[C@H](O)[C@@H](O)[C@H](O)[C@H](O)CO` (stereo not given in full), “inactive”. On the same count and under the same terms, to `O=S(=O)(O)c1ccc2cc(O)c(S(=O)(=O)O)cc2c1` belongs “inactive”; to `NC(=O)c1ccncc1`, “inactive”; to `CCOC(=O)c1ccc(N(C)C)cc1`, “inactive”. Same read-out and setting: to `COc1cccc(OC)c1C(=O)O` belongs “inactive”; to `COc1cc(OC)cc(OC)c1`, “inactive”; to `C[C@H](CCC(=O)NCC(=O)O)[C@H]1CC[C@H]2[C@@H]3[C@H](O)C[C@@H]4C[C@H](O)CC[C@]4(C)[C@H]3C[C@H](O)[C@]12C`, “inactive”. In the case of `CCOC(=O)CC(C)C`, the Potency result is “inactive”.

As for `S=P(N1CC1)(N1CC1)N1CC1`, the Potency was 66.7 µM (active). As for `O=C1[C@H]2CCCC[C@H]2C(=O)N1CCCCN1CCN(c2nsc3ccccc23)CC1`, the Potency entry is “inactive”. On to `N[C@@H](CSCCCO)C(=O)O`, for which the activity, negative = inhibition is -1.97% [at 23.6 µM].
